Over roughly 110,000 compounds, “z-score” has its median near -0.1; the highest 2% begin near 2. The list comes from a sample in which the highest values are over-represented; it also holds similar structures and randomly drawn compounds. Calls of active or inactive are those of the source.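 How the source made its calls: active means z-score in the third read window above 3 or below -3; inactive means the rest.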
Biological target: Metabotropic glutamate receptor 8 (Rattus norvegicus) (UniProt P70579)
Assay: mGluR8 Gi/Go-coupled signaling modulation – cell-based, rat, thallium flux, HTS, primary screen (AID 488969)
Conditions: HEK293 rat mGluR8, GIRK (G protein-gated inwardly rectifying potassium channel) thallium flux, FluoZin2; at 10 µM; stronger effect = higher value; submaximal glutamate (EC20) added with thallium

Sequence of Metabotropic glutamate receptor 8 (Rattus norvegicus) (P70579 whole entry, looked up): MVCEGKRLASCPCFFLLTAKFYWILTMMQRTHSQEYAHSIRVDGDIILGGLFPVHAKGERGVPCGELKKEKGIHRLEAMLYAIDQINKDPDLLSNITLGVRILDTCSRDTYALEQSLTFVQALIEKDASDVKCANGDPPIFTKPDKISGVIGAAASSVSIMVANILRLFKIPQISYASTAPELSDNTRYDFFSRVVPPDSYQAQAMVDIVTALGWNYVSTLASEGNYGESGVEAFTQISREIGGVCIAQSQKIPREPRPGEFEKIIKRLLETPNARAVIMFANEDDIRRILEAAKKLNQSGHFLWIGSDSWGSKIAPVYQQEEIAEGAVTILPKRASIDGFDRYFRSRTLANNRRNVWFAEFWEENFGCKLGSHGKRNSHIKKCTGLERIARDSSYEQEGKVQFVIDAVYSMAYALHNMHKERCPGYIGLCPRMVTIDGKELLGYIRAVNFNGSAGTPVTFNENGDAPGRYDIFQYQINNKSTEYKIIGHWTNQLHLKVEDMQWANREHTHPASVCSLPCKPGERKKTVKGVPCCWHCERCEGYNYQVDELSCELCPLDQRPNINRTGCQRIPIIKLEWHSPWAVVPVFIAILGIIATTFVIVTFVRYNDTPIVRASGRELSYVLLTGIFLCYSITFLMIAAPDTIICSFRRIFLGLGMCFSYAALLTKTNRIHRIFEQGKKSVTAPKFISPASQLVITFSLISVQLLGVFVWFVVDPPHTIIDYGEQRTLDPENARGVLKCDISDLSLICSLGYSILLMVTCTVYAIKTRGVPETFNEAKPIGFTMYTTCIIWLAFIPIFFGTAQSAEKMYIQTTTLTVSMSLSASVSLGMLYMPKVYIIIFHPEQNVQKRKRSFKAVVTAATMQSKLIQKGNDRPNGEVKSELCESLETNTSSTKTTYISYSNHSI

First: O=C(NCc1ccco1)c1ccccc1F
Second: S=C(NCc1ccco1)N/N=C/c1ccccc1Cl
The z-score of the first is lower: 0.717 for the first, 2.22 for the second.

Going from `Cc1ccc(C)c(NC(=O)CNS(=O)(=O)c2ccccc2)c1` to `Cc1ccc(C)c(NC(=S)NC(NC(=O)/C=C/c2ccccc2)C(Cl)(Cl)Cl)c1` (configuration not stated), the z-score falls from -0.144 to -0.264.

First: O=C(CSc1nnnn1-c1ccccc1)N1CCCc2ccccc21
Second: c1ccc2c(c1)CCCN2c1nc2ccccc2n2cnnc12
The z-score of the first is lower: -0.861 for the first, -0.203 for the second.

Compared with `Cc1ccc(NC(=O)CSc2nnc(-c3ccncc3)n2C)cc1C`, `Cc1cc(C)cc(NC(=O)CSc2nc3ccncc3[nH]2)c1` is higher in z-score: -0.215 for the first, 2.24 for the second.

Compared with `COc1cc(OC)c(NC(=O)c2cccc(F)c2)cc1Cl`, `O=C(Nc1ccc(Cl)cn1)c1cccc(F)c1` is higher in z-score: -0.155 for the first, 0.192 for the second.

Compared with `COc1ccc(CC(=O)N(c2ccccc2)c2nc(C)cs2)cc1`, `Cc1c(C)n(C)c2ccc(C(=O)Nc3cccc4ccccc34)cc12` is higher in z-score: -0.721 for the first, 0.368 for the second.

Going from `COc1cccc(C(=O)Nc2ccc(NC(C)=O)cn2)c1` to `CCC(=O)Nc1ccc(NC(=O)c2cccc(OC)c2)nc1`, the z-score rises from 0.157 to 0.209.

First: CCC(=O)Nc1ccc(NC(=O)C23CC4CC(CC(C4)C2)C3)cn1
Second: CCCC(=O)Nc1cc(C)c(NC(=O)C23CC4CC(CC(C4)C2)C3)cn1
The z-score of the first is lower: -0.0944 for the first, 0.0448 for the second.

Going from `CCCC(=O)Nc1ccc(NC(=O)c2cccc(OC)c2)nc1` to `COc1cccc(NC(=O)c2ccc(-n3cccn3)nc2)c1`, the z-score falls from 2.18 to 0.109.

Going from `CCCCC(=O)Nc1ccc(NC(=O)C2CC2)cn1` to `CCCCC(=O)Nc1ccc(NC(=O)C2CC2)nc1`, the z-score falls from 0.324 to 0.252.

Compared with `C[N+]1=C(/C=C/Nc2ccccc2Cl)C(C)(C)c2ccccc21`, `S=C(NCCc1ccccc1)N/N=C/c1ccccc1Cl` is lower in z-score: 0.3 for the first, 0.283 for the second.

Going from `COc1ccc(Cl)cc1NC(=O)NC(C)c1ccncc1` (configuration not stated) to `COc1ccccc1NC(=O)c1ccc(S(=O)(=O)N(C)C)cc1`, the z-score falls from -0.275 to -0.403.

First: O=C(Nc1cc(C(F)(F)F)ccc1N1CCCC1)c1cccnc1
Second: O=C(Nc1cc(C(F)(F)F)ccc1N1CCCCC1)c1cccc([N+](=O)[O-])c1
The z-score of the first is higher: 0.0707 for the first, -0.0811 for the second.

Compared with `O=C(Cn1cc(/C=N/O)c2ccccc21)N1CCOCC1`, `O=C(CSc1nc2ccccc2n1CC(=O)N1CCCC1)Nc1nccs1` is higher in z-score: -0.312 for the first, 0.452 for the second.

First: C=CCn1c(COc2ccc(Cl)cc2)nnc1SCC(=O)N1CC(=O)Nc2ccccc21
Second: Cc1ccccc1N1C(=O)C(Oc2ccc(Cl)cc2)C1CNC(C)(C)C (configuration not stated)
The z-score of the first is lower: -0.735 for the first, 0.46 for the second.

Going from `Nc1nnc(Cc2ccccc2)s1` to `Cc1cnc(NC(=O)CSc2ccccc2)s1`, the z-score falls from -0.122 to -0.175.

Compared with `CC1CCc2nc(NC(=O)CN3CCN(Cc4ccc5c(c4)OCO5)CC3)sc2C1` (configuration not stated), `CC1CCc2nc(NC(=O)Nc3ccc4c(c3)OCO4)sc2C1` (configuration not stated) is lower in z-score: 2.47 for the first, -0.337 for the second.

First: CC1CCc2nc(NC(=O)CN3CCOCC3)sc2C1 (configuration not stated)
Second: CC1CN=C(N(C(=O)Nc2ccccc2)c2ccc(S(=O)(=O)N3CCOCC3)cc2)S1 (configuration not stated)
The z-score of the first is lower: -0.313 for the first, 0.945 for the second.

Going from `Oc1ccc(/C=N/NC(=S)NCc2ccco2)cc1` to `S=C(NCc1ccco1)N/N=C/c1ccc(Cl)cc1`, the z-score rises from 0.806 to 2.21.

Going from `S=C(NCCc1ccccc1)N/N=C/c1cccc(Cl)c1Cl` to `CCc1ccc(/C=N/NC(=S)NCCc2ccccc2)cc1`, the z-score falls from 2.63 to 0.0899.

Compared with `CCN(CC)c1ccc(/C=N/NC(=S)NCc2ccco2)cc1`, `CN(C)c1ccc(/C=N/NC(=S)NCc2ccco2)cc1` is lower in z-score: 0.137 for the first, 0.0065 for the second.

Compared with `S=C(NCc1ccco1)Nc1cc(Cl)c(Cl)cc1Cl`, `S=C(NCc1ccco1)Nc1cccc(Cl)c1` is higher in z-score: 0.256 for the first, 0.899 for the second.

Going from `COc1cc(/C=N/NC(=S)NCc2ccco2)cc(OC)c1OC` to `COc1cc(/C=N/O)c(Br)cc1OCC(=O)Nc1ccccc1C`, the z-score rises from -0.66 to -0.175.

Going from `O=C(O)c1ccc(N2C(=O)c3cccc(Oc4ccc(Cl)cc4)c3C2=O)cc1` to `COc1ccc(C2Nc3ccccc3C(=O)N2Cc2ccco2)cc1COc1ccc(F)cc1` (configuration not stated), the z-score falls from 0.79 to -0.406.

First: CN(C)CCCNC(=O)COc1ccc(Br)cc1Cl
Second: CCCCCOc1ccc(Br)cc1/C(C)=N/NC1=NCCN1
The z-score of the first is lower: 0.032 for the first, 1.05 for the second.

Compared with `CCc1ccc(/C=C/C(=O)c2ccc(S(=O)(=O)N(C)C)cc2)cc1`, `CN(CC(=O)Nc1ccc(F)c(F)c1F)C(=O)/C=C/c1ccc(Cl)cc1` is higher in z-score: -0.379 for the first, -0.265 for the second.

First: C(=C\c1ccccc1)/CSc1nnc(-c2ccccc2)n1Cc1ccco1
Second: S=C1NC(c2ccccc2)N2C(=S)NC(c3ccccc3)N12 (configuration not stated)
The z-score of the first is higher: -0.701 for the first, -1.08 for the second.

Going from `CC(C)COC(=O)c1nnsc1NC(=O)Nc1ccccc1` to `CCN(CC)C(=O)c1cnn(-c2ccccc2)c1NC(=O)c1cccs1`, the z-score falls from 0.142 to -0.27.

First: O=[N+]([O-])c1ccc(Cl)c(/C=N/NC(=S)Nc2ccccc2)c1
Second: CNC(=S)N/N=C/c1ccccc1Cl
The z-score of the first is lower: 1.33 for the first, 1.82 for the second.

Going from `CCOc1ccc(NC(=O)CSc2nnc(C3CC3)n2N)cc1` to `COc1ccc2nc(SCC(=O)Nc3ccc4c(c3)CCC4)[nH]c2c1`, the z-score rises from 0.0098 to 0.226.

First: O=C(CSc1nc2cc(Cl)ccc2s1)NCc1ccc2c(c1)OCO2
Second: Cc1ccc2nc(SCC(=O)Nc3ccc4c(c3)OCCO4)[nH]c2c1
The z-score of the first is higher: -0.0385 for the first, -0.404 for the second.

Compared with `Cc1cccc(C)c1NC(=O)CSc1nc2ccccc2c(=O)[nH]1`, `Cc1cnc(NC(=O)CSc2nc3ccccc3c(=O)[nH]2)s1` is higher in z-score: 0.493 for the first, 2.14 for the second.

Going from `O=C(CCNC(=O)Cn1ccc2ccccc2c1=O)NCCN1CCN(c2cccc(Cl)c2)CC1` to `COc1ccc(CCNC(=O)CCC(=O)N2CCN(S(=O)(=O)c3ccc(Cl)cc3)CC2)cc1OC`, the z-score rises from -0.463 to -0.0943.

Compared with `Clc1ccc(CSc2nc3ccncc3[nH]2)cc1`, `Cc1ccc(CSc2nc3ccncc3[nH]2)cc1` is higher in z-score: 0.673 for the first, 2.46 for the second.

First: O=C(CSc1nc2ccccc2[nH]1)Nc1ccc2c(c1)CCC2
Second: Clc1ccccc1CSc1nc2ccncc2[nH]1
The z-score of the first is lower: -0.809 for the first, 0.533 for the second.

Going from `Cc1cc(C)cc(NC(=O)CSc2nc3[nH]ncc3c(=O)[nH]2)c1` to `CCOC(=O)c1c(NC(=O)CSc2nnc(C)c(=O)[nH]2)sc2c1CCCC2`, the z-score rises from -0.54 to -0.522.

Compared with `Cc1ccc(CSc2nc3ncccc3[nH]2)cc1`, `Nc1cc(=O)[nH]c(SCc2cccc(Cl)c2)n1` is lower in z-score: 1.17 for the first, -0.406 for the second.

Compared with `Cc1c(C(=O)NCCc2ccc3c(c2)OCCO3)oc2ccccc12`, `Cc1c(C(=O)Nc2ccc(-c3nnc4n3CCCCC4)cc2)oc2ccc(Br)cc12` is higher in z-score: -0.63 for the first, -0.49 for the second.

Going from `CCn1cc(C(=O)O)c(=O)c2cc(F)c(N3CCN(S(=O)(=O)c4ccc(Br)cc4)CC3)cc21` to `O=[N+]([O-])c1cc(C(F)(F)F)ccc1N1CCN(S(=O)(=O)c2ccc3ccccc3c2)CC1`, the z-score rises from -0.406 to -0.295.

Going from `COc1ccc(CNC(=O)C2CCN(S(=O)(=O)c3c(C)n[nH]c3C)CC2)cc1` to `COC(=O)N1CCN(c2ccc(OC)cc2)CC1`, the z-score falls from -0.115 to -0.134.

Going from `Cc1c(CCOC(=O)CC23CC4CC(CC(C4)C2)C3)sc[n+]1Cc1ccccc1` to `CC1(C)NC(=O)N(CC(O)CNC23CC4CC(CC(C4)C2)C3)C1=O` (configuration not stated), the z-score rises from 0.256 to 0.426.

First: COC(=O)c1[nH]c2ccc(F)cc2c1NC(=O)CCN1CC(C)OC(C)C1 (configuration not stated)
Second: COc1ccc(OC)c(NC(=O)C2CC(=O)n3ncnc3N2)c1 (configuration not stated)
The z-score of the first is higher: -0.0436 for the first, -0.244 for the second.

First: Cc1ccc(C(=O)N[C@H](C(=O)OCC(=O)NC2CCS(=O)(=O)C2)C(C)C)cc1 (some centres not stated)
Second: CCOc1ccc(C(=O)NC(=S)N2CCN(c3ccc(C(F)(F)F)cc3[N+](=O)[O-])CC2)cc1
The z-score of the first is lower: -0.0806 for the first, 0.854 for the second.

First: Cc1ccc(CN(Cc2ccco2)S(=O)(=O)c2ccc(S(=O)(=O)NCC3CCCO3)cc2)cc1 (configuration not stated)
Second: CC1CCCN(c2ccc(C(=O)OCC(=O)N3c4ccccc4Sc4ccccc43)cc2[N+](=O)[O-])C1 (configuration not stated)
The z-score of the first is higher: -0.00067 for the first, -0.269 for the second.

Compared with `O=C(Cn1nnc(-c2ccccc2-n2cnnn2)n1)N1CCCCC1`, `Cc1ccc(-c2nnn(CC(=O)NCc3ccccc3)n2)c(-n2cnnn2)c1` is lower in z-score: 0.026 for the first, -0.255 for the second.

Going from `CCCCOc1ccc(Br)cc1/C(C)=N/NC1=NCCN1` to `COc1ccc(N2CCSC2C(=O)NN)cc1` (configuration not stated), the z-score rises from 1.54 to 2.09.

Going from `COc1ccccc1N1CCSC1C(N)=O` (configuration not stated) to `CC1=CC(C)(C)N(C(=O)c2ccccc2)c2ccc(C)cc21`, the z-score falls from 0.0543 to -0.576.

Going from `CC1=CC(C)(C)N(C(=O)CSc2ncn[nH]2)c2ccc(C)cc21` to `O=C(Nc1ccc(F)cc1F)c1ccc(-n2cncn2)nc1`, the z-score falls from 0.223 to -0.0309.

Going from `COc1ccc(C(=O)NC(=S)N2CCCCC2)cc1[N+](=O)[O-]` to `COc1cccc(OC)c1C(=O)NC(=S)N1CCN(c2ccc(C(F)(F)F)cc2[N+](=O)[O-])CC1`, the z-score falls from 1.25 to 0.046.

Going from `CO/N=C/c1ccc(N2CCN(C(=O)c3cccc(C(F)(F)F)c3)CC2)c([N+](=O)[O-])c1` to `Cc1nn(-c2cc(C)c3ccccc3n2)c2c1CCC2`, the z-score rises from -0.0941 to 0.557.

With `CCCC(=O)Nc1ccc(NC(=O)C23CC4CC(CC(C4)C2)C3)cn1` the z-score was 5.76 (active).
With `CCCC(=O)Nc1ccc(NC(=O)C2CC2)cn1` the z-score was 13.2 (active).
`S=C(NCc1ccco1)Nc1ccc(Cl)c(Cl)c1` was tested, and the z-score was 8.32 (active).
With `S=C(N/N=C/c1ccccc1Cl)Nc1ccccc1` the z-score was 6.51 (active).
With `Clc1cccc(CSc2nc3ccncc3[nH]2)c1` the z-score was 9.69 (active).
For `O=C(CSc1nc2ccc(Cl)cc2[nH]1)Nc1ccc2c(c1)CCC2`, the z-score was 3.89 (active).
In the case of `Cc1ccc(-c2nnn(CC(=O)N3CCCCC3)n2)c(-n2cnnn2)c1`, the z-score is reported as 3.32 (active).
For `CCOc1ccc(Br)cc1/C(C)=N\NC1=NCCN1`, the z-score was 3.75 (active).
In the case of `CCC(=O)N1c2ccc(C)cc2C2=NNC(=S)NC21O` (configuration not stated), the z-score is reported as 3.09 (active).
In the case of `COc1cc(OC)cc(C(=O)NC(=S)N2CCN(c3ccc(C(F)(F)F)cc3[N+](=O)[O-])CC2)c1`, the z-score is reported as 4.05 (active).
`CC(C)Oc1cccc(C(=O)NC(=S)N2CCN(c3ccc(C(F)(F)F)cc3[N+](=O)[O-])CC2)c1` was tested, and the z-score was 6.72 (active).
In the case of `COc1cccc(C(=O)NC(=S)N2CCN(c3ccc(C(F)(F)F)cc3[N+](=O)[O-])CC2)c1`, the z-score is reported as 4.68 (active).

— PubChem BioAssay AID488969 (Vanderbilt High Throughput Screening Facility, 2010)
